Experimental data: PubChem BioAssay AID743047 (Broad Institute, 2013)
Entries with a potency or affinity are not part of this list. Unmarked numbers belong to inactive results. The source made the active and inactive calls. No rule for the calls is given here.

Assay: PAX5 cellular inhibition readout – cell-based, plate reader, dry powder samples, selectivity assay for PAX8 inhibitor project, dose response (AID 743047)
Conditions: cell-based PAX5 selectivity counter-screen; series mostly up to 50 µM
With `O=C(CCCN1C(=O)/C(=C\c2cccc(Br)c2)SC1=S)Nc1cccnc1` the outcome was “inactive”.
With `CC1(C)CC(=O)c2sc(NC(=O)CCS(=O)(=O)c3ccccc3)nc2C1` the outcome was “inactive”.
For `O=C(CCCN1C(=O)/C(=C\c2cccc(Br)c2)SC1=S)Nc1ccccn1`, the outcome was “inactive”.
In the case of `COc1ccc(OC)c2sc(N(CCCN(C)C)C(=O)CCS(=O)(=O)c3ccccc3)nc12`, the outcome is reported as “inactive”.
For `COc1ccc(S(=O)(=O)Nc2ccc3c(c2)CC(=O)N([C@@H](C)CO)C[C@@H](C)[C@@H](CN(C)Cc2ccc(-c4ccccc4)cc2)O3)cc1`, the outcome was “inactive”.
For `C[C@H]1CN([C@@H](C)CO)C(=O)CCCn2nncc2CO[C@@H]1CN(C)C(=O)Nc1ccc(-c2cccs2)cc1`, the outcome was “inactive”.
In the case of `CN(C[C@H]1N[C@@H](CO)[C@@H]1c1ccc(C2=CCCC2)cc1)C(=O)c1cccc(F)c1`, the activity change, negative = inhibition is reported as 243% [at 8 µM].
In the case of `N#C[C@H]1N[C@H](CO)[C@@H]1c1ccc(C#Cc2ccccc2F)cc1`, the outcome is reported as “inactive”.
With `O=C1/C(=C/c2ccccc2F)SC(=S)N1CC(=O)N1CCCCC1c1cccnc1` (stereo unspecified) the outcome was “inactive”.
For `CN(C[C@H]1N[C@@H](CO)[C@@H]1c1ccc(C2=CCCC2)cc1)C(=O)c1ccc(F)cc1`, the activity change, negative = inhibition was 225% [at 8 µM].
In the case of `COc1cccc2sc(N(CCCN(C)C)C(=O)CCS(=O)(=O)c3ccccc3)nc12`, the outcome is reported as “inactive”.
